Reference: PubChem BioAssay AID1159580 (chemical genetic matrix, 2015)
Screen size: about 5,500 compounds; about 2,000 (36%) were called active. Not shown: some 18% with an inconclusive outcome. Cut-off read from the data, not from the text of the source: active = normalized growth mostly below about 0.91 (no sharp cut-off); inconclusive = no clear call, values can overlap the other calls; inactive = mostly above about 0.92. The list shows a part of the results.

Assay: chemical genetic growth profiling, strain panel (AID 1159580);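 note: tested at 20 µM; growth read once vehicle control cultures reached saturation at 30 °C; 1 = growth at the plate median or of vehicle wells; lower values mean less growth of the strain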
Details: S. cerevisiae deletion strains, growth OD
[1] = locus YAL013W, strain DEP1, active compounds read low
[2] = locus YGR078C, strain PAC10, active compounds read low
[3] = locus YNL128W, strain TEP1, active compounds read low
[4] = locus YHR030C, strain SLT2, active compounds read low

Measured: normalized growth

CSc1ccc(C(=O)c2[nH]c(=O)[nH]c2C)cc1
inactive: [1] 0.943 | locus YAL040C, strain CLN3, active compounds read low 1.06 | locus YCL061C, strain MRC1 (second series), active compounds read low 0.991 | locus YDR363W, strain ESC2, active compounds read low 0.934 | locus YER002W, strain NOP16, active compounds read low 0.978 | [2] 1 | locus YMR307W, strain GAS1, active compounds read low 1.01 | [3] 0.981 | locus YNL175C, strain NOP13, active compounds read low 0.985 | locus YNL197C, strain WHI3, active compounds read low 0.994 | locus YNL224C, strain SQS1, active compounds read low 0.994 | locus YOR083W, strain WHI5 (second series), active compounds read low 0.96

CC[C@@H]1OC(=O)C[C@@H](O)[C@H](C)[C@@H](O[C@@H]2O[C@H](C)[C@@H](O)[C@H](N(C)C)[C@H]2O)[C@@H](CCN2C[C@H](C)C[C@H](C)C2)C[C@@H](C)C(=O)/C=C/C(C)=C\[C@@H]1CO[C@@H]1O[C@H](C)[C@@H](O)[C@@H](OC)[C@H]1OC
inactive: locus YAL021C, strain ccr4, active compounds read low 1 | locus YAL026C, strain drs2, active compounds read low 0.994 | locus YAL030W, strain snc1, active compounds read low 0.996 | locus YBL061C, strain skt5, active compounds read low 0.99 | locus YBR009C, strain hhf1, active compounds read low 1 | locus YBR023C, strain chs3, active compounds read low 0.997 | locus YBR171W, strain sec66, active compounds read low 1.01 | locus YBR231C, strain swc5, active compounds read low 0.986 | locus YBR279W, strain paf1, active compounds read low 0.982 | locus YCL011C, strain gbp2, active compounds read low 0.971 | locus YCL016C, strain dcc1, active compounds read low 0.967 | locus YCL069W, strain vba3, active compounds read low 1.02 | locus YCR088W, strain abp1, active compounds read low 1.01 | locus YDL005C, strain med2, active compounds read low 0.994 | locus YDL040C, strain nat1, active compounds read low 0.996 | locus YDR001C, strain nth1, active compounds read low 1.01 | locus YDR069C, strain doa4, active compounds read low 0.992 | locus YDR137W, strain rgp1, active compounds read low 1 | locus YDR159W, strain sac3, active compounds read low 0.931 | locus YDR195W, strain ref2 0.972 | locus YDR297W, strain sur2, active compounds read low 1.01 | locus YDR334W, strain swr1, active compounds read low 0.995 | locus YDR335W, strain msn5, active compounds read low 1.01 | locus YDR392W, strain spt3, active compounds read low 0.887 | locus YEL003W, strain gim4, active compounds read low 1.01 | locus YEL037C, strain rad23, active compounds read low 1.01 | locus YEL061C, strain CIN8 (second series), active compounds read low 1.01 | locus YER015W, strain faa2, active compounds read low 1 | locus YER016W, strain bim1, active compounds read low 0.993 | locus YER111C, strain swi4, active compounds read low 1 | locus YER155C, strain BEM2 (second series), active compounds read low 1 | locus YFR010W, strain ubp6, active compounds read low 1 | locus YGL167C, strain pmr1, active compounds read low 1 | locus YGL173C, strain kem1, active compounds read low 0.981 | locus YGL227W, strain vid30, active compounds read low 0.987 | locus YGL240W, strain doc1, active compounds read low 0.975 | locus YGL253W, strain hxk2, active compounds read low 1.01 | locus YHR013C, strain ard1, active compounds read low 0.955 | locus YHR027C, strain rpn1, active compounds read low 1 | [4] 0.978 | locus YHR079C, strain IRE1, active compounds read low 0.971 | locus YHR142W, strain chs7, active compounds read low 0.983 | locus YJL092W, strain hpr5, active compounds read low 1.01 | locus YJL095W, strain BCK1 (second series), active compounds read low 0.996 | locus YJL095W, strain BCK1, active compounds read low 0.974 | locus YJL115W, strain asf1, active compounds read low 1.01 | locus YJL129C, strain trk1, active compounds read low 1 | locus YJL154C, strain vps35, active compounds read low 1.02 | locus YJL164C, strain tpk1, active compounds read low 1.03 | locus YJL166W, strain qcr8, active compounds read low 1.02 | locus YJR066W, strain TOR1, active compounds read low 0.939 | locus YKL160W, strain elf1, active compounds read low 0.974 | locus YKR026C, strain gcn3, active compounds read low 0.997 | locus YKR091W, strain srl3, active compounds read low 1 | locus YLL001W, strain dnm1, active compounds read low 1 | locus YLL026W, active compounds read low 0.993 | locus YLL041C, strain sdh2, active compounds read low 1.01 | locus YLR027C, strain aat2, active compounds read low 0.994 | locus YLR113W, strain HOG1, active compounds read low 1 | locus YLR221C, strain rsa3, active compounds read low 0.99 | locus YLR258W, strain gsy2, active compounds read low 0.992 | locus YLR262C, strain YPT6 (second series), active compounds read low 1.03 | locus YLR320W, strain mms22, active compounds read low 0.981 | locus YLR342W, strain FKS1, active compounds read low 0.984 | locus YLR357W, strain rsc2, active compounds read low 0.987 | locus YLR370C, strain arc18, active compounds read low 0.99 | locus YLR384C, strain iki3, active compounds read low 0.981 | locus YML120C, strain ndi1, active compounds read low 1.01 | locus YMR058W, strain fet3, active compounds read low 1 | locus YMR125W, strain sto1, active compounds read low 0.996 | locus YMR129W, active compounds read low 1 | locus YMR205C, strain PFK2, active compounds read low 1.01 | locus YMR231W, strain pep5, active compounds read low 1 | locus YNL071W, strain lat1, active compounds read low 1.02 | locus YNL183C, strain NPR1, active compounds read low 0.955 | locus YNL209W, strain ssb2, active compounds read low 1 | locus YNL248C, strain rpa49, active compounds read low 1 | locus YNL322C, strain KRE1 (second series), active compounds read low 0.997 | locus YNR049C, strain mso1, active compounds read low 1 | locus YOR001W, strain rrp6, active compounds read low 0.994 | locus YOR070C, strain gyp1, active compounds read low 0.999 | locus YOR080W, strain dia2, active compounds read low 1.01 | locus YOR083W, strain WHI5, active compounds read low 0.943 | locus YOR106W, strain vam3, active compounds read low 1.01 | locus YOR231W, strain MKK1, active compounds read low 0.976 | locus YOR265W, strain rbl2, active compounds read low 1 | locus YOR270C, strain vph1, active compounds read low 0.976 | locus YOR290C, strain snf2, active compounds read low 0.978 | locus YPL051W, strain arl3, active compounds read low 0.998 | locus YPL078C, strain atp4, active compounds read low 0.991 | locus YPL106C, strain sse1, active compounds read low 0.963 | locus YPL240C, strain hsp82, active compounds read low 1 | locus YPL256C, strain CLN2, active compounds read low 0.952

CCOC(=O)C(=CNNS(=O)(=O)c1cc(C(F)(F)F)cc(C(F)(F)F)c1)C(=O)OCC
inactive: [1] 1.01 | locus YBR229C, strain ROT2, active compounds read low 0.997 | locus YCL061C, strain MRC1, active compounds read low 0.979 | locus YDL101C, strain DUN1, active compounds read low 0.929 | locus YDL134C, strain PPH21, active compounds read low 1 | locus YDR150W, strain NUM1, active compounds read low 1 | locus YEL061C, strain CIN8, active compounds read low 1.01 | [2] 0.967 | [4] 1 | locus YHR087W, strain rtc3, active compounds read low 0.96 | locus YJR043C, strain POL32, active compounds read low 0.973 | locus YKL190W, strain CNB1, active compounds read low 0.992 | locus YLR039C, strain RIC1, active compounds read low 0.931 | locus YLR058C, strain SHM2 (second series), active compounds read low 0.954 | locus YLR085C, strain ARP6, active compounds read low 1.03 | locus YLR262C, strain YPT6, active compounds read low 0.968 | locus YML094W, strain GIM5, active compounds read low 0.988 | locus YMR219W, strain ESC1, active compounds read low 0.989 | locus YMR263W, strain SAP30, active compounds read low 1.04 | [3] 0.945 | locus YNL298W, strain CLA4 (second series), active compounds read low 1 | locus YNL322C, strain KRE1, active compounds read low 0.993 | locus YNR030W, strain Alg12, active compounds read low 1 | locus YPL055C, strain LGE1, active compounds read low 1.03 | locus YPL241C, strain CIN2, active compounds read low 1.02 | locus YPR135W, strain CTF4, active compounds read low 0.964
